Activity calls are given as the source filed them. Rule for the calls: active = hit-call score of the fitted dose curve at least 0.9, where 1 is the maximum; inactive = score below 0.9.
Experiments:
Settings in all cases: mRNA level, 48 h; actives raise or lower the signal
[1] = read-out: ABC Transporter (ABCB11), ABCB11 (gene 8647); assay: LTEA_HepaRG_ABCB11: Life Technologies and Expression Analysis (LTEA) Assay for ABC Transporter (ABCB11) using HepaRG (AID 2283463)
Summary of the method: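 ABCB11 transcript levels quantified by TaqMan qRT-PCR against three housekeeping genes after 48 h chemical exposure of HepaRG cultures. Concentrations up to 100 uM in half-log steps, 0.5% DMSO vehicle; both induction and suppression scored.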

[2] = read-out: ABC Transporter (ABCC2), ABCC2 (gene 1244); assay: LTEA_HepaRG_ABCC2: Life Technologies and Expression Analysis (LTEA) Assay for ABC Transporter (ABCC2) using HepaRG (AID 2283464)
Summary of the method: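 Endpoint is ABCC2 transcript level from qRT-PCR, normalized to three housekeeping genes and fitted bidirectionally relative to DMSO. Human HepaRG cells received test chemical for 48 h at up to 100 uM (8 points, half-log steps, 0.5% DMSO), duplicate wells.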

[3] = read-out: ATP-citrate lyase (ACLY), ACLY (gene 47); assay: LTEA_HepaRG_ACLY: Life Technologies and Expression Analysis (LTEA) Assay for ATP-citrate lyase (ACLY) using HepaRG (AID 2283466)
Summary of the method: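 ACLY mRNA quantified by qRT-PCR on Fluidigm arrays against three housekeeping genes, after 48 h chemical treatment of HepaRG cells (top concentration 100 uM, half-log steps, 0.5% DMSO vehicle). Up- or down-regulation fitted relative to DMSO.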

[4] = read-out: Peroxisomal acyl-coenzyme A oxidase 1 (ACOX1) gene, ACOX1 (gene 51); assay: LTEA_HepaRG_ACOX1: Life Technologies and Expression Analysis (LTEA) Assay for Peroxisomal acyl-coenzyme A oxidase 1 (ACOX1) gene using HepaRG (AID 2283467)
Summary of the method: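 ACOX1 transcript levels were quantified by TaqMan qRT-PCR against three housekeeping genes after 48 h chemical exposure of differentiated human HepaRG cells. Exposure used eight half-log steps topping at 100 uM, 0.5% DMSO vehicle, in duplicate. Bidirectional curve fits were made relative to DMSO.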

[5] = read-out: Alkaline Phosphatase, Placental (ALPP) gene, ALPP (gene 250); assay: LTEA_HepaRG_ALPP: Life Technologies and Expression Analysis (LTEA) Assay for Alkaline Phosphatase, Placental (ALPP) gene using HepaRG (AID 2283468)
Summary of the method: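 ALPP transcript level, measured by qRT-PCR and normalized to three housekeeping genes (ACTB, GAPDH, POLR2A), after 48 h dosing of differentiated HepaRG in serum-free induction medium. Top concentration 100 uM with half-log dilutions (8 points, 0.5% DMSO, duplicates); bidirectional fitting relative to DMSO.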

[6] = read-out: Bcl-2 (BAD) gene, BAD (gene 572); assay: LTEA_HepaRG_BAD: Life Technologies and Expression Analysis (LTEA) Assay for Bcl-2 (BAD) gene using HepaRG (AID 2283469)
Summary of the method: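 Read-out: qRT-PCR of BAD mRNA, normalized to three housekeeping genes. Human HepaRG cultures got 48 h chemical exposure in 0.5% DMSO, duplicate eight-point half-log series topping at 100 uM. Gain or loss of signal fitted versus DMSO vehicle.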

[7] = read-out: adenosine kinase (ADK) gene, ADK (gene 132); assay: LTEA_HepaRG_ADK: Life Technologies and Expression Analysis (LTEA) Assay for adenosine kinase (ADK) gene using HepaRG (AID 2283471)
Summary of the method: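 HepaRG (human liver), 48 h chemical exposure, 8-pt half-log series, top 100 uM, 0.5% DMSO vehicle. Readout: ADK mRNA by qRT-PCR vs housekeeping genes; bidirectional curve fit relative to DMSO baseline.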

[8] = read-out: Alpha-fetoprotein (AFP) gene, AFP (gene 174); assay: LTEA_HepaRG_AFP: Life Technologies and Expression Analysis (LTEA) Assay for Alpha-fetoprotein (AFP) gene using HepaRG (AID 2283472)
Summary of the method: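 Measures AFP mRNA change in HepaRG after 48 h chemical exposure (8 half-log concentrations, highest 100 uM, 0.5% DMSO). Fold change relative to DMSO, fitted in both directions.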

[9] = read-out: BCL2L11 (gene 10018); assay: LTEA_HepaRG_BCL2L11: Life Technologies and Expression Analysis (LTEA) Assay for Bcl-2 (BCL2L11) gene using HepaRG (AID 2283473)
Summary of the method: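 BCL2L11 transcript levels are measured by Fluidigm qRT-PCR, normalized to three housekeeping genes. HepaRG cultures were plated 48 h, then treated 48 h with test chemical (top 100 uM, half-log, 0.5% DMSO vehicle); curves were fitted bidirectionally against DMSO.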

[10] = read-out: Apolipoprotein A-V (APOA5) gene, APOA5 (gene 116519); assay: LTEA_HepaRG_APOA5: Life Technologies and Expression Analysis (LTEA) Assay for Apolipoprotein A-V (APOA5) gene using HepaRG (AID 2283474)
Summary of the method: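 APOA5 transcript levels were quantified by qRT-PCR, normalized to three housekeeping genes, after 48 h chemical treatment of HepaRG cells (8 points, 100 uM maximum, half-log steps, 0.5% DMSO). Curves fitted in both directions against vehicle.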

[11] = read-out: Apoptosis regulator Bcl-2 (Homo sapiens) (UniProt P10415); assay: LTEA_HepaRG_BCL2: Life Technologies and Expression Analysis (LTEA) Assay for Bcl-2 gene using HepaRG (AID 2283475)
Summary of the method: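 Each chemical was tested in duplicate on HepaRG cultures held in serum-free induction medium for 48 h, highest concentration 100 uM with half-log dilutions. Transcript levels came from multiplexed qRT-PCR, normalised to housekeeping genes; activity was scored in either direction relative to DMSO.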

[12] = read-out: Caspase-3 (Homo sapiens) (UniProt P42574); assay: LTEA_HepaRG_CASP3: Life Technologies and Expression Analysis (LTEA) Assay for cysteine-aspartic acid protease (CASP3) using HepaRG (AID 2283477)
Summary of the method: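 Expression of CASP3 was quantified by TaqMan qRT-PCR against three housekeeping genes (ACTB, GAPDH, POLR2A), bidirectionally versus 0.5% DMSO. HepaRG cultures received compounds in duplicate, top 100 uM with half-log steps, for 48 h in serum-free induction medium.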

[13] = read-out: Cytochrome P450 (CYP24A1), CYP24A1 (gene 1591); assay: LTEA_HepaRG_CYP24A1: Life Technologies and Expression Analysis (LTEA) Assay for Cytochrome P450 (CYP24A1) using HepaRG (AID 2283478)
Summary of the method: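 mRNA of CYP24A1 quantified by TaqMan qRT-PCR (ACTB/GAPDH/POLR2A normalization) after 48 h chemical exposure of HepaRG cells, top concentration 100 uM, half-log steps, 0.5% DMSO vehicle, duplicates. Curves fitted bidirectionally against DMSO baseline.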

[14] = read-out: Cytochrome P450 (CYP1A2), CYP1A2 (gene 1544); assay: LTEA_HepaRG_CYP1A2: Life Technologies and Expression Analysis (LTEA) Assay for Cytochrome P450 (CYP1A2) using HepaRG (AID 2283479)
Summary of the method: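 CYP1A2 transcript measured by TaqMan qRT-PCR against three housekeeping genes after 48-hour chemical exposure of HepaRG cells. Eight-point half-log series topping at 100 uM in 0.5% DMSO, duplicates; gain or loss fitted relative to vehicle.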

[15] = read-out: cysteine-aspartic acid protease (CASP8), CASP8 (gene 841); assay: LTEA_HepaRG_CASP8: Life Technologies and Expression Analysis (LTEA) Assay for cysteine-aspartic acid protease (CASP8) using HepaRG (AID 2283480)
Summary of the method: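 CASP8 transcript measured by TaqMan qRT-PCR with ACTB/GAPDH/POLR2A normalization, after 48 h chemical exposure of HepaRG cells in serum-free induction medium. Eight concentrations, top 100 uM, half-log steps, 0.5% DMSO vehicle; fits in both directions versus DMSO.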

[16] = read-out: Cytochrome P450 (CYP2B6), CYP2B6 (gene 1555); assay: LTEA_HepaRG_CYP2B6: Life Technologies and Expression Analysis (LTEA) Assay for Cytochrome P450 (CYP2B6) using HepaRG (AID 2283481)
Summary of the method: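 CYP2B6 transcript level quantified by qRT-PCR against three housekeeping genes, fitted bidirectionally relative to DMSO. HepaRG cultures received chemicals for 48 h, 8-point half-log series from 100 uM in 0.5% DMSO, duplicate wells, serum-free induction medium.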

[17] = read-out: Cytochrome P450 2C19 (Homo sapiens) (UniProt P33261); assay: LTEA_HepaRG_CYP2C19: Life Technologies and Expression Analysis (LTEA) Assay for CYP2C19 using HepaRG (AID 2283482)
Summary of the method: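 CYP2C19 transcript levels by qRT-PCR, normalized to three housekeeping genes, in HepaRG cells after 48 h chemical exposure. Eight-point half-log series topping at 100 uM, 0.5% DMSO vehicle. Increases and decreases both fitted against DMSO.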

[18] = read-out: CYP2C8 (gene 1558); assay: LTEA_HepaRG_CYP2C8: Life Technologies and Expression Analysis (LTEA) Assay for CYP2C8 using HepaRG (AID 2283483)
Summary of the method: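 CYP2C8 expression measured by TaqMan qRT-PCR and normalized to three housekeeping genes. HepaRG cultures were treated for 48 h with an eight-point half-log series topping at 100 uM, vehicle 0.5% DMSO, duplicates; fitted both directions against DMSO.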

[19] = read-out: CYP2E1 (gene 1571); assay: LTEA_HepaRG_CYP2E1: Life Technologies and Expression Analysis (LTEA) Assay for CYP2E1 using HepaRG (AID 2283485)
Summary of the method: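 Assay uses 48 h exposure of HepaRG hepatic cells, eight concentrations to 100 uM. Expression of CYP2E1 is quantified by TaqMan qRT-PCR with ACTB, GAPDH and POLR2A normalization; curves fitted in both directions relative to vehicle.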

[20] = read-out: CYP4A11 (gene 1579); assay: LTEA_HepaRG_CYP4A11: Life Technologies and Expression Analysis (LTEA) Assay for CYP4A11 using HepaRG (AID 2283486)
Summary of the method: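 Readout is CYP4A11 transcript level by qRT-PCR, normalized to three housekeeping genes and fitted bidirectionally against 0.5% DMSO. Human HepaRG cells were treated 48 h, in duplicate, with an 8-point half-log series topping at 100 uM.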

Measured: AC50

Caspase-3 (Homo sapiens), sequence (P42574 whole entry, looked up): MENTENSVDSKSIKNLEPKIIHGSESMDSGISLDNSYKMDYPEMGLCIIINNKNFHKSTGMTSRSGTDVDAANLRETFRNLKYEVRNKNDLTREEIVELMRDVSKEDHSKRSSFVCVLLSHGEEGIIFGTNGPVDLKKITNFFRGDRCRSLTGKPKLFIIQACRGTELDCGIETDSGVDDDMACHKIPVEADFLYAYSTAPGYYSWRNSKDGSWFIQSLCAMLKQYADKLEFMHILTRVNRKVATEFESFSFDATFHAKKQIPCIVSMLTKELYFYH
Cytochrome P450 2C19 (Homo sapiens), sequence (P33261 whole entry, looked up): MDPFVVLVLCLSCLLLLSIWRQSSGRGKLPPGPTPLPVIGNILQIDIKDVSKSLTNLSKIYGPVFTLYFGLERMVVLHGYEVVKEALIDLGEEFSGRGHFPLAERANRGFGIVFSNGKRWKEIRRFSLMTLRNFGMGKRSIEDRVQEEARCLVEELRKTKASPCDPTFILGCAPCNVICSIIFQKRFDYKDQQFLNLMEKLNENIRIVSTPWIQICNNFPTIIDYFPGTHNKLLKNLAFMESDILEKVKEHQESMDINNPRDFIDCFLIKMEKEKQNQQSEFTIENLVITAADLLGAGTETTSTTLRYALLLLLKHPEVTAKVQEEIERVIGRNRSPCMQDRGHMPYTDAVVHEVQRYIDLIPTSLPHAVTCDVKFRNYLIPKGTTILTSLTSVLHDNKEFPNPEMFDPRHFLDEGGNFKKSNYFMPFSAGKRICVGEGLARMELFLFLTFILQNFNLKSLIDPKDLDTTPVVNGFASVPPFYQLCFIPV
Apoptosis regulator Bcl-2 (Homo sapiens), sequence (P10415 whole entry, looked up): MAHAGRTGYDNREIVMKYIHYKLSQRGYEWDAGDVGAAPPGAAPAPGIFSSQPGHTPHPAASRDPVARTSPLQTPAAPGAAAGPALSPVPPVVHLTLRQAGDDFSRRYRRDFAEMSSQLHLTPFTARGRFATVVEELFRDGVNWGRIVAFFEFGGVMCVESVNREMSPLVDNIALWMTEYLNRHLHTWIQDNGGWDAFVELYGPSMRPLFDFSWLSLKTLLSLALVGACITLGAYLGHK

COc1ccccc1N
active: [16] 24.3 µM
inactive: all other assays above

CCCCCCCCCCCCc1cccc(S(=O)(=O)O)c1
active: [2] 45 µM | [14] 45 µM | [17] 22.7 µM | [18] 45 µM | [20] 21.6 µM
inactive: all other assays above

O=C(O)C1(c2ccc3c(c2)OC[C@H](Cc2ccc(-c4ccccc4)cc2)[C@H]3O)CCCC1
active: [3] 82.4 µM | [4] 91.7 µM | [12] 79 µM | [14] 25 µM | [19] 84.5 µM
inactive: all other assays above

N#Cc1cccnc1
inactive: all assays above

O=C(N[C@H]1CN2CCC1CC2)c1ccc2c(c1)OCCO2
inactive: all assays above

Oc1c(Cl)cc(Cl)cc1Cl
active: [15] 50 µM
not listed: [1] | [13] | [14] | [16] | [17] | [18] | [19] | [20]
inactive: all other assays above

Clc1cccc(Cl)c1Cl
inactive: all assays above
